PubChem BioAssay AID651956 (Broad Institute, 2012)
Entries with a potency or affinity are not part of this list. Inconclusive results are not listed.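 The calls were made as follows: active = in every test run, a fitted half-maximal concentration for signal decrease at or below twice the highest tested concentration; inconclusive = runs disagree, flat 30 to 70% decrease, or poor fit; inactive = the rest.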

Assay: miR-122 activators in hepatoma reporter cells, dose response, cell-based, Huh7 psiCHECK-miR122, Renilla luciferase, cherry-picked (AID 651956);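 also: Renilla luciferase from a miR-122 sensor reporter so lower signal means miR-122 activation; 0% = median neutral control wells and -100% = median positive control wells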
Conditions: 48 h; series mostly up to 35 µM; activity change, negative = signal decrease: at the top concentration

Activity change, negative = signal decrease, inactive:
Cc1cc(C(=O)Nc2cccc(O)c2)co1 -6.99%
C[C@@H]1CN([C@@H](C)CO)S(=O)(=O)c2ccc(C3=CCCCC3)cc2O[C@@H]1CN(C)C(=O)Nc1ccc2c(c1)OCO2 -113%
Cc1ccc(-c2noc(CCC(=O)Nc3ccccc3C)n2)cc1 -15.5%
C[C@@H]1CN([C@@H](C)CO)S(=O)(=O)c2ccc(/C=C/c3ccccc3)cc2O[C@@H]1CN(C)C(=O)NC1CCCCC1 -109%
CCCC(=O)Nc1ccc2c(c1)C(=O)N(C)[C@@H]1CC[C@H](CC(=O)NCc3cccc(F)c3)O[C@H]1CO2 63.9%
COc1cccc(S(=O)(=O)N(C)C[C@@H]2Oc3cc(C4=CCCCC4)ccc3S(=O)(=O)N([C@H](C)CO)C[C@@H]2C)c1 258%
COCCNC(=O)C[C@H]1CC[C@@H]2[C@@H](COc3ccc(NS(=O)(=O)c4ccc(Cl)cc4)cc3C(=O)N2C)O1 -22.1%
CC(=O)Nc1ccc2c(c1)C(=O)N(C)[C@H]1CC[C@@H](CC(=O)NCc3ccc4c(c3)OCO4)O[C@@H]1CO2 -26.6% [at 30 µM]
COc1ccc(C#Cc2ccc3c(c2)O[C@@H](CN(C)C(=O)CN2CCOCC2)[C@@H](C)CN([C@H](C)CO)S3(=O)=O)cc1 14.7%
COc1cccc(C(=O)N2C[C@H]3[C@@H](c4ccccc42)[C@H](CO)N3C(C)=O)c1 40.8%
CCC(=O)N1[C@H](CO)[C@H](c2ccccc2)[C@H]1CNC(=O)CN1CCOCC1 168%
COc1ccccc1C(=O)N1C[C@@H]2[C@H](c3ccccc31)[C@H](CO)N2CC1CCCC1 198%
N#Cc1ccc(NC(=O)Nc2ccc(Oc3ccc(NC(=O)Nc4ccc(C#N)cc4)cc3)cc2)cc1 -58.5%
CCN(CC)CCOc1cccc(C(C)C)c1 5.69%
CCC(=O)N1[C@@H](CO)[C@H](c2ccccc2)[C@@H]1CN(C(C)C)S(C)(=O)=O 182%
OC[C@H]1[C@@H](c2ccccc2)[C@H](CNCC2CCC2)N1CC1CC1 30.6%
CN1C(=O)c2cc(NC(=O)c3ccc4c(c3)OCO4)ccc2OC[C@@H]2O[C@@H](CC(=O)O)CC[C@@H]21 155%
CCOc1ccc(-c2nnc(SCC(=O)Nc3ccc4c(c3)c3ccccc3n4CC)n2N)cc1 71.1%
COc1cccc(CNC(=O)C[C@@H]2CC[C@@H]3[C@H](COc4ccc(NC(C)=O)cc4C(=O)N3C)O2)c1 14.2%
Cc1cc(C)cc(Oc2ccc(NC(=O)C3CC=CCC3C(=O)O)cc2)c1 (stereo not given) -23.7%
O=C(NCC(c1cccnc1)N1CCOCC1)NC1CCCCC1 (stereo not given) -10.8%
CCNC(=O)C[C@H]1CC[C@H]2[C@@H](COc3ccc(NS(C)(=O)=O)cc3C(=O)N2C)O1 -11.3%
COC(=O)C[C@@H]1CC[C@@H]2[C@H](COc3ccc(NC(=O)c4ccc(F)c(F)c4)cc3C(=O)N2C)O1 -16%
O=C(Nc1ccc(Cl)c(C(F)(F)F)c1)c1ccco1 57.4%
CCNC(=O)C[C@H]1CC[C@H]2[C@H](COc3ccc(NC(=O)Nc4cccc(OC)c4)cc3C(=O)N2C)O1 -25.6% [at 30 µM]
